Source: PubChem
NS1 inh = influenza NS1 inhibition; 270,000 tested, 0.4% active; Potency, µM (highest dose often 46.1 µM), without a hit: top-dose activity, positive = more growth; AID 2326; calls by dose curve; also: potency is read from the fitted curve at half-maximal effect; actives are rising curves; nearly all actives have a fitted effect of over 50% in size
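OD600 was taken as the measure of yeast growth restored by compound in an NS1-expressing S. cerevisiae strain. Cells had been washed out of glucose medium and diluted 1:100 into galactose -URA medium, pH 6.0.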
Giardia FBPA inh = inhibitors of Giardia lamblia fructose-1,6-bisphosphate aldolase; A8B2U2; purified Giardia FBPA; Potency, µM (top dose mostly 59.6 µM), for inactives: top-dose activity, negative = inhibition, usual class: inhibitors; 290,000 tested, 0.71% active; also: potency is read from the fitted curve at half-maximal effect; % is scaled to controls: 0 for no effect and ±100 for the full control effect; nearly all actives have a fitted effect of over 55% in size
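Giardia FBPA (40 nM reagent) was preincubated 10 min at RT with compound (up to 57.5 uM final), then substrate plus GAPDH/TPI/NAD/arsenate coupling system with diaphorase/resazurin was added; resorufin fluorescence (525/598 nm) was read after 20 min.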
LmPK inh = inhibitors of Leishmania mexicana pyruvate kinase; Q27686; purified LmPK, Kinase-Glo ATP luminescence, 1 h; Potency, µM (series often up to 57.5 µM), inactives show top-dose activity change, negative = inhibition, actives largely listed as inhibitors; 290,000 tested, 0.37% active; AID 1721; also: potency is read from the fitted curve at half-maximal effect; % is scaled to controls: 0 for no effect and ±100 for the full control effect
Target sequence (Q27686 whole entry, looked up): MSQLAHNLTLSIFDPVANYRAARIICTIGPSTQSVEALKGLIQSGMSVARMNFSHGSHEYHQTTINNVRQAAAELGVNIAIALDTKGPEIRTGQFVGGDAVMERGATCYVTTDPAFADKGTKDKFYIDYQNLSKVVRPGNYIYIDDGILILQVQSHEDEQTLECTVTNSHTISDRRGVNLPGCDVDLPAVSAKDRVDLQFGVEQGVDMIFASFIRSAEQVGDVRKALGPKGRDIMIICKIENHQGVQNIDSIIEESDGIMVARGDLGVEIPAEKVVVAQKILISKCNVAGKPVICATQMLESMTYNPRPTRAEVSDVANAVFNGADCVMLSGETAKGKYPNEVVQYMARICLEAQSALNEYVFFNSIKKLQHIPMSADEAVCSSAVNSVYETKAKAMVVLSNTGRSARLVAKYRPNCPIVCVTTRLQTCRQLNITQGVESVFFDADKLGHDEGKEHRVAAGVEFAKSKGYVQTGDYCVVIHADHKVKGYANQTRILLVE
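In 50 mM imidazole pH 7.2 with 7 mM MgCl2, LmPK (0.1 nM) turned over PEP (0.5 mM) and ADP (0.1 mM) for 1 h at room temperature. Luciferase read-out of ATP.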
Cycloheximide cs = affects cycloheximide protein synthesis inhibition readout, counter-screen; max response, %; 300,000 tested, 12% active; AID 2314; cell reporter, cycloheximide protein synthesis inhibition counterscreen; in the data active = max response mostly above about 13%, no sharp cut-off; inactive = mostly below about 14%; also: read at 38.3 µM for the half of the compounds with a filed dose; 0% is about no effect
Shiga toxin inh = inhibitors of Shiga toxin in Vero cells | Vero cells, Shiga toxin protein synthesis inhibition reporter | inhibition, % at 38.7 µM | 290,000 tested, 9.2% active | AID 2315; in the data active = inhibition mostly above about 28%, no sharp cut-off; inactive = mostly below about 43%; also: 0% is about no effect
* marks the source's active call; other numbers are inactive results; ? = inconclusive; / = not tested or not shown; [ ] = another dose, or the depositor's remark. The list is not random: actives were taken first. Their share in the collection is about 14%. Unless noted, calls follow the shape of the dose curve; as a rule, active = well fitted curve in the direction sought with a large enough effect; inconclusive = small, poorly fitted or top-dose-only effect, or another doubt; inactive = no such curve, though single readings can be large; an effect the other way counts as inactive or inconclusive.

SMILES	NS1 inh	Giardia FBPA inh	LmPK inh	Cycloheximide cs	Shiga toxin inh
Cc1ccnc(NC(=O)Nc2ccc3c(c2)OCO3)c1	/	0%	-2%	27*	74*
COc1ccc(/C=N/NC(=O)c2nc(-c3ccccc3)cc(-c3ccccc3)n2)cc1	19%	7%	3%	-4	-20
NC(=O)c1nsc(C(=O)N(CC(=O)NC2CCCC2)c2cnc3ccccc3c2)c1N	-33%	5%	1%	-3	-3
O=C(NNC(=O)C(c1ccccc1)c1ccccc1)c1cccs1	5%	-2%	5%	1	-5
CCN(CC)c1ccc(/C=N/NC(=O)c2cccc(N3CCCC3=O)c2)cc1	0%	-8%	2%	23*	42*
COc1cc(C(c2c(C)[nH][nH]c2=O)c2c(C)[nH][nH]c2=O)ccc1OCc1ccc([N+](=O)[O-])cc1	13%	2%	2%	25*	52
O=C(c1ccc2ccccc2c1)N1CCN(c2ccc([N+](=O)[O-])c(N3CCOCC3)c2)CC1	4%	-3%	-2%	26*	41
O=C(c1csnn1)N1CCC2(CC1)CCN(c1ncccn1)CC2	/	1%	/	/	/
Cn1c2ccccc2c(=O)c2ccc(C#Cc3ccccn3)cc21	6%	-2%	-2%	2	10
Cc1ccc(NC(=O)Nc2ccc(S(N)(=O)=O)cc2)cc1	/	0%	1%	30*	49*
CC1=CC(C/C(C)=C/COc2ccc3ccc(=O)oc3c2)OC1=O (stereo not drawn)	-3%	-18%	-1%	16*	24*
O=C(O)c1ccc2cccnc2n1	/	5.6µM*	-1%	8	44
c1ccc(NCC2OCc3ccccc3CO2)cc1	16%	5%	2%	43*	98*
O=C(NC(=S)Nc1sc2c(c1C(=O)O)CCCC2)c1ccccc1	-39%	?	-1%	12*	21
S=C(Nc1ccc(Cl)cc1)c1nc2ccccc2[nH]1	-50%	?	-24%	59*	66*
O=C(O)c1nn(CCOc2ccccc2F)c(=O)c2ccccc12	-7%	-7%	-5%	12*	26
O=C1CCCC/C1=C\Nc1ccccc1C(=O)O	-1%	-24%	10%	-4	-8
COc1ccc(/C=C/C(=O)NC(C)CCc2ccccc2)cc1OC (stereo not drawn)	-7%	-5%	2%	-2	-9
Cn1cc(CCCC(=O)NCc2ccc(F)cc2)c2ccccc21	-13%	2%	2%	-4	3
COc1cc(/C=N/NC(=O)NC2CCCCC2)cc(OC)c1O	7%	0%	-1%	-3	14
Cc1ccc(Nc2c(N)c(=O)oc3ccccc23)cc1	-4%	1%	1%	22*	57*
CCSc1nnc(NC(=O)C2CCCCC2)s1	-9%	6%	0%	25*	62*
COC(=O)c1ccc(C2Nc3ccccc3NC3=C2C(=O)CC(C)(C)C3)cc1 (stereo not drawn)	5%	0%	-4%	-4	-6
CC(=O)N/C(N)=N/c1nc(=O)c2ccccc2s1	-1%	-7%	-6%	35*	55*
O=C(Nc1ccccc1C(=O)N1CCOCC1)c1cc2ccccc2o1	2%	2%	0%	-3	2
SMILES	NS1 inh	Giardia FBPA inh	LmPK inh	Cycloheximide cs	Shiga toxin inh
COc1ccc(/C=N/NC(=O)c2cc(-c3ccccc3)nc3ccccc23)cc1O	13%	-4%	-3%	11	21
C[C@H]1C(=O)N(S(=O)(=O)c2ccccc2[N+](=O)[O-])[C@H]1c1ccc(-c2ccccc2)cc1	/	12%	/	6	10
O=C(C1CCCCC1)N1CCN(S(=O)(=O)c2cccc([N+](=O)[O-])c2)CC1	6%	/	-8%	-9	-10
CC(C)N1CCN(c2ccc(S(=O)(=O)N3CCOCC3)cn2)CC1	12%	/	-8%	-2	0
C=CCOc1ccccc1/C=N/NC(=O)Cc1ccc(C)cc1	-32%	3%	1%	9	6
C=CC[C@@](C(C)=O)(C(=O)OC)C(NC(=O)OC(C)(C)C)c1ccccc1 (stereo partly drawn)	/	2%	/	/	/
OC[C@@H](O)CNc1ncnc2ccccc12	-7%	/	/	/	/
COc1ccc(C(=O)NNC(=S)NC(=O)c2ccc(Br)o2)cc1OC	6%	26%	4%	8	-13
O=C(NCCCN1CCCC1=O)c1cccc(S(=O)(=O)N2CCN(c3ccc(F)cc3)CC2)c1	-4%	/	-13%	-1	-25
O=C(NCC(O)c1ccccc1)c1cccs1 (stereo not drawn)	4%	17%	2%	42*	79*
Cc1ccc2c(c1)N(C(=O)CCC(=O)NC1CCN(Cc3ccccc3)CC1)CC(C)O2 (stereo not drawn)	3%	0%	-3%	-2	-7
COc1ccc(Cl)cc1NC(=O)C1CCCN(c2ncnc3c2nc2n3CCCCC2)C1 (stereo not drawn)	4%	-11%	7%	-1	-12
O=C(/C=C/c1c(F)cccc1Cl)NCCCN1CCOCC1	-7%	14%	5%	-3	18
O=[N+]([O-])c1ccc(/C=N/NC(=S)Nc2ccccc2F)o1	-16%	-8%	0%	34*	21
Cc1ccc(C(=O)Nc2ccc3c(c2)OCCO3)cc1	-47%	-2%	-20%	15	47*
COc1ccc(CCCC(=O)N/N=C/c2cccc(OC)c2O)cc1C	-10%	14%	-1%	28*	52*
COc1ccc(/C=C(/NC(=O)c2ccccc2)C(=O)N/N=C/c2sccc2C)cc1	3%	4%	-3%	-4	15
COc1ccc(Oc2ncc3nc(C)c(=O)n(Cc4cccc(OC)c4)c3n2)cc1	/	-23%	/	/	/
COc1ccc(Nc2oc(COc3ccc(OC)cc3)nc2C#N)cc1	3%	-13%	0%	-2	3
COc1ccccc1N1CCN(/N=C/c2ccccc2C(=O)O)CC1	7%	6%	-3%	17*	28*
O=C(COc1ccc2c(-c3ccccc3)cc(=O)oc2c1)NCCCN1CCOCC1	7%	/	6%	12*	23
Cc1ccc(Nc2nc(COC(=O)C3CC3)cs2)cc1	-12%	-9%	-1%	52*	75*
Cc1ccc(C(C)C)c(OCC(=O)Nc2cccc(S(=O)(=O)NC3=NCCCCC3)c2)c1	8%	/	-10%	5	-30
COc1ccccc1CNC(=O)CN(C)S(=O)(=O)c1cccc2cccnc12	-2%	5%	-2%	8	4
Cc1c(S(=O)(=O)Nc2ccc3c(c2)OCCO3)c(=O)n(C)c(=O)n1C	0%	-2%	-6%	3	-19
SMILES	NS1 inh	Giardia FBPA inh	LmPK inh	Cycloheximide cs	Shiga toxin inh
Cc1[nH]c2ccccc2c1/C=N/NC(=O)c1cccc([N+](=O)[O-])c1	/	-10%	0%	5	2
CCN(CC(=O)Nc1ccc(C(C)=O)cc1)CC(=O)Nc1ccccc1C(F)(F)F	/	-3%	7%	-6	-3
Cc1c(/C=N/NC(=O)c2cccs2)c2ccccc2n1Cc1ccccc1Cl	0%	-1%	-1%	23*	30*
CC(C)NC(=O)CSc1ncccc1-c1nc2ccccc2[nH]1	-14%	-8%	1%	13*	24
COC(=O)Nc1ccc(S(=O)(=O)N2CCCc3ccccc32)cc1	-23%	-11%	3%	18*	41*
C=C1CCN(C(CC(C)C)C(=O)NCc2ccc(OC)cc2)S(=O)(=O)c2ccccc21 (stereo not drawn)	/	-9%	/	-3	-2
O=C(NC1C(=O)NNC1c1ccc(Cl)cc1)c1ccc(F)cc1 (stereo not drawn)	-1%	-16%	7%	2	-2
COc1ccccc1NC(=O)NCC1CC1(Cl)Cl (stereo not drawn)	-25%	3%	4%	-1	-1
N#Cc1nc(COc2ccccc2)oc1N1CCCCC1	-99%	5%	8%	51*	83*
CCCCCCCC1=Cc2ccccc2C(CC(C)=O)N1C(=O)OC (stereo not drawn)	/	2%[12.9 µM]	-14%[11.5 µM]	/	/
CC(C)(C)SCCNC(=O)Nc1ccccc1	-7%	6%	0%	21*	19*
O=C(Nc1ccc(F)cc1F)c1cc2ccccc2oc1=O	17%	4%	-10%	20*	53*
